High-throughput results: PubChem BioAssay, several laboratories
PABP FP inh = blocks human PABP binding to poly(A) RNA. actives 1% (n = 290,000). fluorescence polarization. calls only at 35 µM. P11940. AID 2014;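 further: calls also rest on retests at 20 µM and on dose response follow-up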
Target sequence (P11940 whole entry, looked up): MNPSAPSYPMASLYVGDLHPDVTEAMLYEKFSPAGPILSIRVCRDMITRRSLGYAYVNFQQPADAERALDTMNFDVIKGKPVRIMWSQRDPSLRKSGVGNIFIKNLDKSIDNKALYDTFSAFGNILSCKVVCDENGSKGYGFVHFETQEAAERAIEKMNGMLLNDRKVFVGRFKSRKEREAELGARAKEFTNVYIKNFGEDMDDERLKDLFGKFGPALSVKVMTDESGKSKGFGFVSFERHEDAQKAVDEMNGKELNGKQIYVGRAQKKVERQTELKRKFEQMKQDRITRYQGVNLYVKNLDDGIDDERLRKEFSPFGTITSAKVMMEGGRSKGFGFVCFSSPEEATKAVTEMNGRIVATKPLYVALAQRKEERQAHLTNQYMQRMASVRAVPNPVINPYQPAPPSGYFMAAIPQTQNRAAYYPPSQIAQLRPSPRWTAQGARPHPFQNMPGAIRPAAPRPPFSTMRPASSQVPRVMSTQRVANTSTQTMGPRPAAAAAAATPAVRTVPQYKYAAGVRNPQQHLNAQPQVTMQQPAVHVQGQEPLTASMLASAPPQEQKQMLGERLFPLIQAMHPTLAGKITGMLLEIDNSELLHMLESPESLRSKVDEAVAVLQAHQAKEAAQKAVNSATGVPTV
PERK inhibitor = human PERK inhibition, primary cell-based screen | actives 0.17% (n = 220,000) | Q9NZJ5 | CHO PERK-DD fusion, SEAP luminescence translation reporter | AID 1416 | inhibition, % at 5.6 µM;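 active means inhibition above the mean inhibition of all tested compounds plus 3 SD, set separately per screening campaign, cut at about 2.9% in these data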;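 further: PERK kinase domain activated by AP20187 dimerizer at 100 nM; 0% = DMSO with dimerizer and 100% = rapamycin at 8.4 µM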
MLLE-PAM2 inh = blocks PAM2 peptide binding to the PABP1 MLLE domain. P11940. GST-MLLE / FITC-PAM2 fluorescence polarization. inhibition, % at 20 µM. actives 0.36% (n = 360,000). AID 588489; in the data active means inhibition above about 35%, passing the limit was not always enough;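 further: plate controls were DMSO wells with GST-MLLE for no effect and wells lacking GST-MLLE protein for full effect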
eIF4H FP inh = inhibitors of RNA binding by human eIF4H; AID 2012; inhibition, % at 35 µM; actives 0.94% (n = 290,000); Q15056; eIF4H fluorescence polarization binding assay;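 further: calls also rest on retests at 20 µM and on dose response follow-up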
eIF4E-4G inh = blocks eIF4E binding to eIF4G; P63073+Q04637; TR-FRET eIF4E-eIF4GI(517-606) binding, 2 h; inhibition, % at 21.7 µM; actives 0.37% (n = 220,000);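 active means inhibition above about 30%, limit read from the data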;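 further: 0% = full FRET control wells and 100% = background wells lacking eIF4GI fragment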
Numbers without * were called inactive; i = inactive; ? = inconclusive; · = no result given; + = active, no number; [ ] = another dose, or the depositor's remark. Hits are enriched below; roughly 1.6% of the tested compounds scored in any of these assays. Unless noted, how the calls were made is not given here.

SMILES	PABP FP inh	PERK inhibitor	MLLE-PAM2 inh	eIF4H FP inh	eIF4E-4G inh
O=C(CSc1nc(-c2ccccc2)nc2c1Cc1ccccc1O2)Nc1ccccc1	i	1	·	0	3
CCN(CC)S(=O)(=O)c1ccc(C(=O)NCC(c2ccc(OC)cc2)N2CCOCC2)cc1 (centres undefined)	i	0	-7	11	0
COc1ccc(O)c(/C=N/NC(=S)Nc2cccnc2)c1	i	0	41*	12	-1
CCOc1ccc(/C=C2\NC(=S)NC2=O)cc1	i	1	-110	3	-3
COc1ccc(Cc2c(C(C)(C)C)nc3c(C)cc(Br)cn23)c(C)c1	·	·	47*	·	·
CCOC(=O)COn1c(=O)c(-c2cc3ccccc3o2)[n+]([O-])c2ccccc21	+	0	20	64	-8
Cn1cc(/C=C(\C#N)C(=O)Nc2ncc(Cc3ccc(Cl)cc3)s2)c2ccccc21	+	1	12	63*	-1
COc1ccc(N(C(=O)c2csnn2)C(C(=O)NC2CCCC2)c2ccccc2)cc1 (centres undefined)	i	·	2	2	·
O=C(O)c1ccccc1-c1csc(-c2ccccc2)n1	i	0	2	0	-1
COc1cccc(NC(=O)C(c2ccccc2)N2CCCCC2)c1 (centres undefined)	+	1	-5	8.5*	-1
COC(=O)CCCC1=CC2=C(c3ccccc3)C(=O)C(C)(OC(=O)C3CCCC3)C(=O)C2=CN1Cc1ccco1 (centres undefined)	+	·	37	60	0
O=C(Oc1c(Br)cc(C(=S)N2CCOCC2)cc1Br)c1ccc(Cl)cc1	i	1	27	1	49*
O=C1/C(=C/c2cccnc2)SC(=S)N1c1ccc(O)cc1	i	1	28	-9	1
O=C(O)CCC(=O)N1N=C(c2ccco2)CC1c1cccs1 (centres undefined)	+	1	13	76*	8
Clc1ccc(OCCCCSc2ncccn2)cc1	i	-1	38*	127	1
Cc1ccc(CN2CCN(/N=C/c3ccc(C(=O)O)cc3)CC2)cc1	i	2	1	85*	1
O=S(=O)(c1ccccc1)N1CCN(c2nnc(-c3ccccc3)c3ccccc23)CC1	i	0	2	-9	-1
CCCCCn1c(=O)[nH]c2cc(C(=O)O)ccc2c1=O	i	0	2	6	-7
COC(=O)CCCC1=CC2=CC(=O)C(C)(OC(=O)c3cccs3)C(=O)C2=CN1Cc1ccccc1 (centres undefined)	i	·	7	41	-3
CCc1cccc(C)c1NC(=O)Nc1ccc2c(c1)OCO2	i	3.5*	-8	-5	-1
Cc1cc(-c2csc(NC(=O)c3cc4ccccc4o3)n2)c(C)n1C	+	0	-19	98*	-6
Cc1ccc(C(=O)N[C@H](C(=O)NC2CCCCC2)C(C)C)cc1	·	·	-13	·	·
CC[n+]1c(/C=C(/C)SC)sc2ccccc21	i	0	46*	4	6
CC1(C)CC(=O)C(C(C#Cc2ccccc2)C2=C(O)CC(C)(C)CC2=O)=C(O)C1	i	0	20	-1	18
COc1ccc(CCN2CCCn3c2nc2c3c(=O)[nH]c(=O)n2C)cc1OC	i	·	-3	-2	·
SMILES	PABP FP inh	PERK inhibitor	MLLE-PAM2 inh	eIF4H FP inh	eIF4E-4G inh
O=C(N/N=C/C=C\c1ccco1)c1cccnc1	+	0	2	62*	-2
Cc1ccc(S(=O)(=O)N(C)C)cc1NC(=O)COC(=O)c1ccc2c(c1)OCO2	i	0	-16	-4	-5
O=C(N/N=C/c1ccc(OCc2ccccc2)cc1)c1ccncc1	i	0	5	6	-1
Cc1cc(NC(=O)CSCC(=O)Nc2ccc(C)c(C)c2)no1	·	·	8	·	·
CN(C(=O)c1cccc(COc2ccc(Cl)cc2Cl)c1)c1ccccc1	+	0	-2	-9	3
O=C(O)c1ccc(/C=N/N2CCN(Cc3ccc(Cl)cc3)CC2)cc1	i	0	14	-2	-1
O=C(NC(=S)Nc1cccc2c(O)cccc12)c1ccco1	+	·	25	66*	·
COc1cccc(CN(C(=O)/C=C/c2ccc(Cl)cc2)C2CCS(=O)(=O)C2)c1 (centres undefined)	i	0	-2	-5	2
COc1ccc(C(=O)Nc2nnc(CCS(=O)(=O)c3ccc(C)cc3)s2)cc1	i	0	4	-6	-4
COc1cc2ccc3c(CCN(C)C)cc(OC)c(OC)c3c2cc1OC	+	·	-54	-7	·
O=C(COC(=O)/C=C/c1ccc(F)cc1)NC1CCCCCC1	·	·	-19	·	·
O=C(/C=C/[C@H]1O[C@@H](n2cnc3c(NC(=O)c4ccccc4)ncnc32)[C@H](O)[C@@H]1O)NCc1ccco1	·	·	8	·	·
CC(C)=CCc1c(O)cc2oc3c(CC=C(C)C)c(O)c(O)c(CC=C(C)C)c3c(=O)c2c1O	i	·	-47	58*	-14
COc1cccc(NC(=S)Nc2cc(C)cc(C)n2)c1	i	-2	45*	-4	-4
COc1ccc(CCC(=O)OCC(=O)NC2CCCC2)cc1OC	·	·	-12	·	·
c1ccc(COC2CCCN(Cc3nc(-c4cccs4)no3)C2)nc1 (centres undefined)	i	0	40*	-1	1
CC(C)COC(=O)N1CCCCC1c1cc(C(=O)NCc2cccnc2)no1 (centres undefined)	·	·	10	·	·
Cc1cc(C)c(C(O)c2ncc(-c3ccccc3Cl)[nH]2)c(C)c1 (centres undefined)	·	·	0	·	·
COc1cc(/C=C/c2[nH]c(=O)[nH]c(=O)c2[N+](=O)[O-])cc([N+](=O)[O-])c1O	+	·	24	59*	·
N#Cc1c(-c2ccco2)ccn(Cc2cccc(F)c2)c1=O	+	1	-2	70*	0
COc1ccccc1C1C=C(c2ccc(Cl)cc2)Nc2nc(NS(C)(=O)=O)nn21 (centres undefined)	i	0	·	2	8
OCC1OC(n2cnc3c(=S)nc[nH]c32)CC1O (centres undefined)	·	·	36	·	·
O=C1C=CC(=O)c2c(O)c(N3CCN(CCOCCO)CC3)c(Br)c(O)c21	·	·	94*	·	·
CC(C)Cn1c(N)c(C(=O)COC(=O)c2cc(S(=O)(=O)N3CCOCC3)ccc2Br)c(=O)n(C)c1=O	·	·	0	·	·
O=[N+]([O-])c1ccc(-c2ccc(/C=N/c3c(-c4ccco4)nc4ccccn34)o2)cc1	+	2	10	?	0
COc1ccc(S(=O)(=O)N2C[C@H]3CON(C)[C@H]3C[C@H]2c2ccc(-c3cc4ccccc4o3)cc2)cc1	·	·	-2	·	·
